Assay outcomes as filed in PubChem BioAssay.
GLP1R inv ag: qHTS of GLP-1 Receptor Inverse Agonists (Inhibition Mode). Glucagon-like peptide 1 receptor (Homo sapiens), P43220. HEK293 GLP-1R CRE-luciferase, luminescence, 24 h; GLP-1R form is constitutively active. Potency, µM (doses to about 38.3 µM), usual class: inhibitors. 410,000 compounds, 1.6% hits. AID 624417, 2012; further: nearly all actives have a fitted effect of over 55% in size
Target sequence (P43220 whole entry, looked up): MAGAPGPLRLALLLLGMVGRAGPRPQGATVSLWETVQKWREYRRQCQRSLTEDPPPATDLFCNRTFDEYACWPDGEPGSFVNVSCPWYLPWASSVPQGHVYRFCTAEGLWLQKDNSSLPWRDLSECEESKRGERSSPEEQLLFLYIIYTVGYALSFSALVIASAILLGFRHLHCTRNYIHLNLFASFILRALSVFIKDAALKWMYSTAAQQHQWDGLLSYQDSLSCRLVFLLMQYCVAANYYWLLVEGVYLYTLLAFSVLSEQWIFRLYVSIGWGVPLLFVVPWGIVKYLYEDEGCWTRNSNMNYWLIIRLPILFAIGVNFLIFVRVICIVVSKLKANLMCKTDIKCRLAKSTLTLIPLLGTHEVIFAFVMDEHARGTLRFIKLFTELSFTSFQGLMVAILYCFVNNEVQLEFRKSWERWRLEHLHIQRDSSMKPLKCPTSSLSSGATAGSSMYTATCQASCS
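qHTS in 1536-well format: reporter HEK293 cells expressing constitutive GLP-1R activity in DMEM + 10% Nu serum, 24 hr with compounds at 37 deg C, luminescence read after 12 min with detection reagent.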
GLP-1R agonist: qHTS of GLP-1 Receptor Agonists; Glucagon-like peptide 1 receptor (Homo sapiens), P43220; HEK293 GLP-1R CRE-luciferase, luminescence, 4-6 h; cells express a hypersensitive GLP-1R form; Potency, µM (titrated, usually from 45.6 µM), usual class: activators; 380,000 compounds, 0.007% hits
BRCA1 expr act: qHTS Assay to Identify Small Molecule Activators of BRCA1 Expression; MCF7-BRCA1-FFLuc reporter, luminescence, 48 h; response scale: scaled: vehicle 0%, 10 µM genistein 100%; Potency, µM (top dose mostly 46.1 µM), hits mostly activators; 380,000 compounds, 1.1% hits; AID 624202, 2012; further: nearly all actives have a fitted effect of over 80% in size
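Compounds are tested at multiple concentrations on MCF7 BRCA1-luciferase reporter cells seeded at 2000 per well; after 48 h, a single luminescence end-point is taken and curves fitted to the normalized data.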
GLP1R cytotox: qHTS of GLP-1 Receptor Inverse Agonists: Cytotox Screen. HEK293 cAMP-luciferase reporter cells, luminescence, 24 h. Potency, µM (highest dose often 38.3 µM), actives largely listed as inhibitors. 410,000 compounds, 0.13% hits. AID 624418, 2012;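 further: loss of luciferase light is scored as toxicity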
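Seeding density was 200 cells/uL; after overnight-length (12 h) culture, 23 nL compounds went on for 24 h at 37 °C. Readout used a luciferase detection reagent, luminescence taken after 12 min at room temperature.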
Of the large screens only hits and unclear results are named; the others gave an inactive call. Most compounds without a hit are left out; they make up all but 2.6% or so of the library. The call rests on the fitted dose curve; in most records, active means well fitted curve in the direction sought with a large enough effect; inconclusive means small, poorly fitted or top-dose-only effect, or another doubt; inactive means no such curve, though single readings can be large; an effect the other way counts as inactive or inconclusive.

O=S(=O)(c1ccc(Cl)cc1)c1nc(-c2ccccc2)oc1N1CCN(c2ccccc2)CC1	none (no result: GLP-1R agonist)
Cc1ccc(NC(=O)NCCc2c(C)nn(C)c2C)cc1Cl	GLP1R inv ag inconclusive, BRCA1 expr act inconclusive (no result: GLP-1R agonist)
COc1ccc(NC(=S)c2ccccc2)cc1	BRCA1 expr act 7.94µM
Cc1oc(-c2ccc(C(=O)Nc3cccc(C(F)(F)F)c3)cc2)nc1CSc1ccccc1	GLP1R inv ag 2.2µM (no result: GLP-1R agonist, BRCA1 expr act)
CCOC(=O)c1ccc(-c2ccc(/C=N/NC(=O)Cc3nnc(N)s3)o2)cc1	BRCA1 expr act 2.2µM
COc1ccc(Oc2c(C=O)c3ccccc3n2C)cc1	GLP1R inv ag 10µM
Cc1cc(C)c2c(N)c(C(=O)c3ccccc3)sc2n1	none
Clc1ccc(C2CC(c3ccccc3)Nc3ncnn32)cc1 (centres undefined)	GLP1R inv ag inconclusive
CCN1c2ccccc2-n2cccc2C12CCN(C(=O)Nc1ccccc1Br)CC2	GLP1R inv ag 10µM (no result: GLP-1R agonist, BRCA1 expr act)
CCCCCCCCCCCCCCCC(=O)OC[C@@H](COP(=O)([O-])OCC[N+](C)(C)C)OC(=O)CCCCCCCCCCCCCCC	none (no result: GLP1R inv ag, BRCA1 expr act, GLP1R cytotox)
O=[N+]([O-])c1ccc(NN=Cc2ccccc2)nc1	BRCA1 expr act inconclusive
Cc1cc(C(=O)CSc2ccc(F)cc2)cc(C)c1O	GLP1R inv ag inconclusive, BRCA1 expr act inconclusive
Cc1cccc(CSc2cn(CC(=O)N3CCOCC3)c3ccccc23)c1	GLP1R inv ag inconclusive, BRCA1 expr act 3.5µM
Cc1nn(C)c(C)c1CNC(=O)Nc1ccc2c(c1)OCO2	BRCA1 expr act inconclusive
Cc1cc(C)n2nc(CNC(=O)c3c(F)cccc3F)nc2n1	none (no result: GLP-1R agonist, BRCA1 expr act)
CCN(c1ccccc1)S(=O)(=O)c1ccc(N2CCN(c3ccc(O)cc3)CC2)nc1	GLP1R inv ag 4.47µM
O=[N+]([O-])c1ccc(N=NN(CCO)CCO)cc1	GLP1R cytotox inconclusive
C/C(N)=C(/C#N)C(=O)CSc1ncnc2ccccc12	none
O=C(COc1ccc(F)c(Cl)c1)c1ccc[nH]1	none
CC(=O)Nc1nnc(COc2ccc(Cl)cc2)s1	BRCA1 expr act 4.5µM
CN(C)c1ccc(/C=C/c2ccnc3ccccc23)cc1C=O	none (no result: GLP1R inv ag, GLP-1R agonist, GLP1R cytotox)
COc1ccc(-c2onc(C)c2C)cc1S(=O)(=O)Nc1cccc(C#N)c1	none (no result: GLP-1R agonist, BRCA1 expr act)
CN1C(=S)SC(N(O)C(=O)Nc2ccc(Cl)c(Cl)c2)C1(C)C (centres undefined)	GLP1R inv ag 10µM
COC(=O)C1(C(=O)OC)C[C@H](/C=C/c2ccccc2)N(Cc2ccccc2OC)[C@@H]1c1cccs1	GLP1R inv ag 10µM (no result: GLP-1R agonist, BRCA1 expr act)
Cc1ccc(NC(=O)c2cc(C)on2)cc1	BRCA1 expr act 5µM
Cn1c(C(=O)NCc2cccc(Cl)c2)cc2oc3ccccc3c21	GLP1R inv ag inconclusive (no result: GLP-1R agonist)
CCOC(=O)c1c(NC(=O)CSc2nnc(-c3c[nH]c4ccccc34)n2CCOC)sc2c1CCCC2	GLP1R inv ag 11.2µM
Cc1ccc(-c2nc(C)c(C(=O)O)s2)cc1	GLP1R inv ag 10µM
CCCCN(CCCC)S(=O)(=O)c1ccc2oc(C(=O)NCc3ccccc3)c(C)c2c1	GLP1R inv ag inconclusive (no result: GLP-1R agonist, BRCA1 expr act)
O=C(CN1C(=O)C2(SCC(=O)N2c2cccc(Cl)c2)c2ccccc21)NCc1ccccc1 (centres undefined)	none
c1ccc(COc2cccc(-c3cc4nc(NCCOc5ccccc5)ccn4n3)c2)cc1	GLP1R inv ag 10µM
COc1cccc(NC(=O)c2sc3nc4n(c(=O)c3c2C)CCC4)c1	BRCA1 expr act 10µM
Clc1ccc(OCCSc2ncccn2)cc1	GLP1R inv ag inconclusive, BRCA1 expr act 11µM
CCN1C(=O)c2ccccc2C1Nc1cccc(OCCN2CCCCC2)c1 (centres undefined)	none (no result: GLP1R inv ag, BRCA1 expr act, GLP1R cytotox)
O=C(OCC(=O)N1CCc2ccccc2C1)c1c(F)cccc1Cl	GLP1R inv ag inconclusive, BRCA1 expr act 6.31µM
CC(C)c1onc(C(=O)N2CCN(C(c3ccccc3)c3ccccc3)CC2)c1[N+](=O)[O-]	GLP1R inv ag 2.51µM
COC(=O)c1ccccc1-c1ccc(/C=N/Nc2nc(N3CCCC3)nc(N3CCCC3)n2)o1	GLP1R inv ag 10µM, GLP1R cytotox inconclusive
CC1CCN(C(=O)CSCc2ccc(Cl)cc2)CC1	GLP1R inv ag inconclusive, BRCA1 expr act 2.82µM
N#CCCN1CCN(Cc2cc(-c3ccccc3)ccc2O)CC1	none
CN(Cc1ccccc1)C(=O)c1ccc(CSc2nc3cccnc3n2Cc2ccccc2)cc1	none (no result: GLP-1R agonist, BRCA1 expr act)
O=C(NC(=S)Nc1ccc2c(c1)OCO2)c1ccccc1	BRCA1 expr act inconclusive
O=C(COc1ccc(-c2ccccc2)cc1)NNC(=O)NC1CCCCC1	none
CC1CCCCN1C(=S)NC(=O)c1ccccc1 (centres undefined)	GLP1R inv ag inconclusive, GLP1R cytotox 11µM
CC(C)CCNC(=O)c1ccc2c(c1)ncn2C1CCCC1	BRCA1 expr act 7.08µM
C=C1C=C(C)n2ncc(C(=O)N(CCc3ccccc3)Cc3ccccc3)c2N1	none (no result: GLP1R inv ag, GLP-1R agonist, GLP1R cytotox)
CCn1c(C(=O)NCc2ccc(OC(C)C)cc2)cc2oc3ccccc3c21	GLP1R inv ag inconclusive (no result: GLP-1R agonist, BRCA1 expr act)
Fc1ccc2cnc(-c3ccccc3)c(-c3ccc(C(F)(F)F)cc3)c2c1	GLP1R inv ag 13µM
COc1ccc(C(=O)N2c3cc4c(cc3C(C)=CC2(C)C)OCO4)cc1	GLP1R inv ag 7.94µM
COc1ccc(N2C(=O)c3ccccc3NC2c2ccc(OC)c(COc3ccccn3)c2)cc1 (centres undefined)	BRCA1 expr act 6.3µM
CSc1cccc(NC(=O)c2sc3nc4n(c(=O)c3c2C)CCC4)c1	BRCA1 expr act 8.9µM
CCC(=O)OCC(=O)C1(OC(=O)CC)C(C)CC2C3CCC4=CC(=O)C=CC4(C)C3(Cl)C(O)CC21C (centres undefined)	none (no result: GLP1R inv ag, BRCA1 expr act, GLP1R cytotox)
Cc1cc(-c2ccc([N+](=O)[O-])cc2)cc(C)n1	none
Oc1ccc(-c2nc3ccc4ccccc4c3c3c2CCC3)cc1O	GLP1R inv ag 4µM, GLP1R cytotox inconclusive
CN(CC(O)COc1ccc2ccccc2c1)C1CCCCC1 (centres undefined)	GLP1R inv ag 8.91µM
CCSc1nnc(NC(=O)c2ccccc2C)s1	BRCA1 expr act 10µM
Nc1nonc1C(=O)N/N=C/c1ccc(Br)o1	none
COc1ccc(NC(=O)C(=O)NCC2CCCN2S(=O)(=O)c2cc(C)ccc2C)cc1 (centres undefined)	GLP1R inv ag 4µM, GLP1R cytotox inconclusive
Cc1cc(N2CCN(C(C(=O)NC3CCCC3)c3ccc(F)cc3)CC2)c2ccccc2n1 (centres undefined)	none (no result: GLP-1R agonist, BRCA1 expr act)
CC(=O)n1cc(N(C(=O)CCl)c2ccccc2)c2ccccc21	GLP1R inv ag 3.55µM, GLP1R cytotox inconclusive
OC[C@@H](O)[C@H](O)C(/C=N/Nc1ccccc1)=N\Nc1ccccc1	GLP1R inv ag 2.51µM, GLP1R cytotox inconclusive
CC1(C)Cc2cccc(C(=O)Nc3ccc(Cl)cc3)c2O1	GLP1R inv ag 11.2µM
CC(=O)c1ccc(NC(=O)Cn2nc(C(F)(F)F)c3c2CCC3)cc1	none
CCOc1ccc(NC(=O)CN(C)C(=O)c2cn(-c3ccc(F)cc3)nc2-c2cccc(OC)c2)cc1OCC	GLP1R inv ag 4.5µM
Cc1ccc(O)c(NC(=O)c2ccc3c(c2)C(=O)N(CC(C)C)C3=O)c1	BRCA1 expr act 7.9µM
